# Source: PubChem BioAssay AID1711 (National Center for Advancing Translational Sciences (NCATS), 2009)
# Inconclusive results are not listed. Unmarked numbers belong to inactive results. Activity calls are given as the source filed them. Calls follow the shape of the dose curve; as a rule, active = well fitted curve in the direction sought with a large enough effect; inconclusive = small, poorly fitted or top-dose-only effect, or another doubt; inactive = no such curve, though single readings can be large or run the other way.
# Biological target: Caspase-1 (Homo sapiens) (UniProt P29466)
# Experiment: Concentration-Response Counterscreen for Tau: Redox Active Inhibitors of Caspase-1
# Details: purified caspase-1, Ac-WEHD-AFC fluorescence kinetic; series mostly up to 40.6 µM; activity change, negative = inhibition: at the top concentration
# Excerpt: NIH Molecular Libraries Probe Production Network [MLPCN] NIH Chemical Genomics Center [NCGC] MLPCN Grant: X01 MH083262-01 Assay Provider: Carlo Ballatore, University of Pennsylvania NCGC Assay Overview: The microtubule-associated protein tau is an abundant protein in the axons of neurons that stabilizes microtubules. With its ability to modulate microtubule dynamics, tau contributes directly or indirectly, to key structural and regulatory cellular functions. Particularly important is the influence tau exerts on axonal transport, which allows signaling molecules, trophic factors and other essential cellular constituents to travel along the axons. Under pathological conditions, tau becomes sequestered into insoluble aggregates called neurofibrillary tangles. This phenomenon is believed to have pathological consequences by promoting axonal transport deficits that ultimately lead to synaptic dysfunction and neuronal loss. To examine the selectivity of tau fibrillization inhibitors, compounds were tested in an in vitro assay for caspase-1 activity. This assay is a counterscreen for tau fibrillization inhibitors to identify non-specific oxidizing agents; an active site cysteine in caspase-1 must remain in a reduced state and the enzyme is inactivated by oxidative compounds. Caspase-1 activity was monitored using a profluorescent substrate that upon enzymatic cleavage yields a fluorescent probe that is detectable at 405 nm excitation and 525 nm emission. Scheer, J. M., Wells, J. A., and Romanowski, M. J. (2005) Protein Expression and Purification 41, 148-153.
# NCGC Assay Protocol Summary: Caspase-1, kindly provided by Dr. James Wells (University of California, San Francisco), was purified and assayed at 100 nM in buffer containing 50 mM HEPES pH 7.5, 50 mM KCl, 200 mM NaCl, and 0.1% CHAPS. Caspase-1 was dispensed at 3 uL/well into black solid 1536-well plates and incubated 5 min with various concentrations of test compound, with subsequent addition of 1 ul/well Ac-WEHD-AFC substrate (20 uM final concentration). Within 1 minute of substrate addition, fluorescence intensity (405 nm excitation and 525 nm emission) was measured on a ViewLux (PerkinElmer) every 30 s for 10 min. The first 3 minutes of fluorescence values were linear and used to calculate the slope of substrate conversion as a measure of enzyme activity.
# Chain of Caspase-1 (Homo sapiens) (P29466 whole entry, looked up): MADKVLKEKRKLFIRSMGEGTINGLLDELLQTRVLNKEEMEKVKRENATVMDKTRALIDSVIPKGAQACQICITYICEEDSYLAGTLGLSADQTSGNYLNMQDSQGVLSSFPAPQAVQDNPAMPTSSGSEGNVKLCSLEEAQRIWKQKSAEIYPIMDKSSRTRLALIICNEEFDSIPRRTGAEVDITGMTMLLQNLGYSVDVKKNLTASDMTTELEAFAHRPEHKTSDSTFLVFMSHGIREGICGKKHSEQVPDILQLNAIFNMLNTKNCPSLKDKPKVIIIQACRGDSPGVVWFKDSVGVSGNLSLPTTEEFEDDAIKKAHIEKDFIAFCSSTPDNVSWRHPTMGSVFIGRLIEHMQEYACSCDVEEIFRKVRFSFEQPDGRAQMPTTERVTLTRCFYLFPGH
SMILES,Potency,"activity change, negative = inhibition"
Nc1cc(-c2ccccc2)c[nH]c1=O,7.94 µM (active),–
CCOC(=O)c1nn(-c2ccc(OC)cc2)c(=O)c2c(N)scc12,inactive,–
CCOC(=O)c1nn(-c2ccc(Cl)c(Cl)c2)c(=O)c2c(N)scc12,–,-2.84%
CCOC(=O)c1nn(-c2ccc(C)c(C)c2)c(=O)c2c(N)scc12,–,1.88%
Nc1scc2c(C(=O)O)nn(-c3ccccc3)c(=O)c12,–,-14.5%
CCOC(=O)c1nn(-c2ccccc2)c(=O)c2c(NC(C)=O)scc12,–,-13.9%
CCOC(=O)c1nn(-c2ccc(F)cc2)c(=O)c2c(N)scc12,–,-19.8%
Nc1scc2c(C(=O)N3CCOCC3)nn(-c3ccccc3)c(=O)c12,–,-10%
CCOC(=O)c1nn(-c2ccccc2)c(=O)c2c(N)sc(C)c12,–,-9.73%
CCOC(=O)c1nn(-c2ccccc2)c(=O)c2c(NC(=O)c3ccccc3)scc12,–,-8.05%
COc1ncc(-c2ccccc2)cc1N,15.8 µM (active),–
CC(=O)Nc1sc(C)c2cnn(-c3ccccc3)c(=O)c12,–,-3.22%
CCOC(=O)c1nn(-c2ccccc2F)c(=O)c2c(N)scc12,–,7.77%
CCOC(=O)c1nn(-c2ccc(C)cc2)c(=O)c2c(N)scc12,–,-3.58%
Nc1scc2c(CO)nn(-c3ccccc3)c(=O)c12,–,-19.2%
CCOC(=O)c1nn(-c2ccccc2)c(=O)c2c(N)scc12,–,-11%
CCOC(=O)c1ccc(-n2nc(C(=O)OCC)c3csc(N)c3c2=O)cc1,–,-20.3%
Nc1nn(-c2ccccc2)c(=O)c2c(N)scc12,–,-11.3%
CCOC(=O)c1nn(-c2cccc(C(F)(F)F)c2)c(=O)c2c(N)scc12,–,-16.5%
